Most compounds without a hit are left out; they make up all but 12% or so of the library.
PLK1 PBD block: PLK1 (human) polo-box domain binding inhibition; P53350; Plk1 PBD binding of FITC phosphopeptide, fluorescence polarization; Potency, µM, for the others: max response, negative = inhibition, actives largely listed as inhibitors; hit rate 2.8% among 360,000; AID 720504; further: potency means the concentration at half of the fitted maximal effect; series mostly up to about 57 µM; on the % scale 0 is the no-effect control and ±100 the full control effect; nearly all actives have a fitted effect of over 65% in size
G9a inh: G9a (human) methyltransferase inhibition. Q96KQ7. Potency, µM (top dose mostly 102 µM), inactives show at the highest dose activity, negative = inhibition, hits mostly inhibitors. hit rate 8.8% among 350,000. G9a H3K9 monomethylation, AlphaScreen, 2 h; further: potency means the concentration at half of the fitted maximal effect; on the % scale 0 is the no-effect control and ±100 the full control effect; nearly all actives have a fitted effect of over 75% in size
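Readings reflect AlphaScreen signal from monomethyl-H3K9 antibody detection. HMT at 20 nM; substrate b-H3K9 500 nM; cofactor SAM 20 uM; 2 h RT reaction; compounds tested as titrations in qHTS with 15 min preincubation.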
JMJD2A Tudor: inhibitors of human JMJD2A Tudor domain | O75164 | AlphaScreen JMJD2A-Tudor / H3K4me3 peptide binding | Potency, µM (top dose mostly 114 µM), without a hit: at the top dose activity change, negative = inhibition, usual class: inhibitors | hit rate 4.4% among 390,000 | AID 504339; further: potency means the concentration at half of the fitted maximal effect; on the % scale 0 is the no-effect control and ±100 the full control effect; nearly all actives have a fitted effect of over 50% in size
PI5P4K alpha inh: blocks human PI5P4K alpha kinase activity. P48426. PI5P4Kalpha enzyme, ADP-Glo luminescence, 60 min; stronger effect = lower value. max response, %. hit rate 1.2% among 330,000; active means max response of -50% or lower; inconclusive means between -30% and -50%; inactive means -30% or higher; further: value at the top dose of about 77 µM; on the % scale 0 is the no-effect control and ±100 the full control effect
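Compounds were pin-transferred onto PI5P4Kalpha and substrate in HEPES pH 7.4 buffer with EGTA, CHAPS and 5% DMSO. ATP (5 microM final) started the reaction, which ran 60 minutes at room temperature before ADP-Glo detection.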
BAZ2B inh: blocks human BAZ2B. hit rate 4.4% among 360,000. Q9UIF8. Potency, µM (doses to about 114 µM), without a hit: at the top dose activity change, negative = inhibition, most hits filed as inhibitors. AlphaScreen BAZ2B-H3K14Ac peptide displacement; further: potency means the concentration at half of the fitted maximal effect; on the % scale 0 is the no-effect control and ±100 the full control effect; nearly all actives have a fitted effect of over 60% in size
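Compounds, titrated to a top concentration of 110 uM, were incubated 30 min at room temperature with preformed BAZ2B/acetyl-K14 H3 peptide complex (50 nM each). Proximity signal was measured by AlphaScreen after 20 min with beads.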
HP1b binding inh: blocks HP1-beta chromodomain binding to methylated histone tails. AlphaScreen HP1-beta / biotin-H3K9me3 peptide binding. Potency, µM (titrated, usually from 114 µM), inactives show at the highest dose activity change, negative = inhibition, hits mostly inhibitors. hit rate 0.56% among 390,000; further: potency means the concentration at half of the fitted maximal effect; nearly all actives have a fitted effect of over 70% in size
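Compound inhibition of the preformed complex between 50 nM HP1-beta and 50 nM biotinylated H3K9me3 peptide was read by AlphaScreen. Buffer was PBS pH 7.4 with 0.01% Tween-20. Incubations ran 30 min at room temperature, with 10 ug/mL donor/acceptor beads.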
* hit, by the source's call; [ ] = another dose, or the depositor's remark. Unless noted, the call rests on the fitted dose curve; in most records, active means well fitted curve in the direction sought with a large enough effect; inconclusive means small, poorly fitted or top-dose-only effect, or another doubt; inactive means no such curve, though single readings can be large; an effect the other way counts as inactive or inconclusive.

CC(C)N(C(=O)[C@H]1C[C@H](CC(=O)NC(C)(C)C)C(=O)N2CCc3c([nH]c4cc(-c5ccco5)ccc34)[C@]12C)C(C)C was read as PLK1 PBD block 21.2µM*, JMJD2A Tudor 50.1µM*, PI5P4K alpha inh -25.5 and HP1b binding inh inconclusive.
`CCCCN(C(=O)CSc1nncn1-c1ccccc1OC)c1c(N)n(Cc2ccccc2)c(=O)[nH]c1=O` gave PLK1 PBD block -0.5%, G9a inh 56.2µM*, JMJD2A Tudor -20.7%, PI5P4K alpha inh -2.5, BAZ2B inh -2.7% and HP1b binding inh 24.0%.
COc1ccc(NS(=O)(=O)c2ccc(N3CCCC3)c(NC(=S)Nc3ccc(SC(F)F)cc3)c2)cc1 was read as PLK1 PBD block 4.74µM*, G9a inh inconclusive, JMJD2A Tudor 56.2µM*, PI5P4K alpha inh -26.4, BAZ2B inh inconclusive and HP1b binding inh 11.2µM*.
`CC(=O)c1ccc(Nc2nc3c(S(=O)(=O)c4ccccc4)nnn3c3ccc(Cl)cc23)cc1` gave G9a inh 1.8%[59 µM], JMJD2A Tudor -18.9%, BAZ2B inh -1.9% and HP1b binding inh 12.6%.
C/C(=N\NC(=O)c1nnn(-c2nonc2N)c1CN1CCCCC1)c1ccccc1O was read as PLK1 PBD block -6.5%, G9a inh 11.4%, JMJD2A Tudor inconclusive, PI5P4K alpha inh 1.1, BAZ2B inh 44.7µM* and HP1b binding inh 20.8%.
For COc1cc(CN(CCN(C)C)Cc2ccccc2)ccc1OCc1ccccc1 the results were PLK1 PBD block 7.9%, G9a inh 31.6µM*, JMJD2A Tudor 1µM*, PI5P4K alpha inh 7.4, BAZ2B inh 39.8µM* and HP1b binding inh inconclusive.
`CN(C)CCNc1oc(-c2ccc(COc3ccc(Cl)cc3)o2)nc1C#N` gave G9a inh inconclusive, JMJD2A Tudor 39.8µM*, BAZ2B inh inconclusive and HP1b binding inh -13.0%.
`O=C(Nc1ccnn1C1CCN(C2CCCCC2)CC1)c1ccccc1` gave PLK1 PBD block -18.2%, G9a inh 18.0%, JMJD2A Tudor 2.7%, PI5P4K alpha inh -0.6, BAZ2B inh 3.1% and HP1b binding inh 1.6%.
`CCCN1C(=O)C(O)(CC(=O)c2ccc(OC)c(OC)c2)c2ccccc21` (configuration not stated) gave G9a inh 10.1%[59 µM], JMJD2A Tudor -11.8%, BAZ2B inh 29.7% and HP1b binding inh 60.7%.
For COc1ccc(C(=O)c2no[n+]([O-])c2C(=O)c2ccc(OC)cc2)cc1 the results were PLK1 PBD block inconclusive, G9a inh 8.91µM*, JMJD2A Tudor inconclusive, PI5P4K alpha inh -14.9, BAZ2B inh -9.2% and HP1b binding inh -23.8%.
For CCC(C)[C@H](NC(=O)OC(C)(C)C)C(=O)N/N=C/c1cccc2nccnc12 (some centres not stated) the results were PLK1 PBD block 0.1%, G9a inh inconclusive, JMJD2A Tudor 2.6%, BAZ2B inh -35.9% and HP1b binding inh 36.1%.
`Cc1nnc(NC(=O)c2nc(SCc3ccccc3F)ncc2Cl)s1` gave G9a inh 11.6%[59 µM], JMJD2A Tudor -13.8%, BAZ2B inh 15.2% and HP1b binding inh 63.7%.
`CN1CCN(/N=C/c2nc(-c3ccccc3Cl)n3ccccc23)CC1` gave PLK1 PBD block -5.7%, G9a inh 28.2µM*, JMJD2A Tudor -30.8%, PI5P4K alpha inh 6.6, BAZ2B inh -9.0% and HP1b binding inh -11.2%.
Screening CCCc1ccc(OC(C)c2nc(-c3ccc(-n4cccc4)cc3)no2)cc1 (configuration not stated) returned G9a inh 52.8%[59 µM], JMJD2A Tudor 5.6%, BAZ2B inh 26.4% and HP1b binding inh 33.2%.
`c1nnc(NC2=NCCCCC2)s1` gave PLK1 PBD block -18.7%, G9a inh -9.0%[59 µM], JMJD2A Tudor -9.3%, BAZ2B inh -1.0% and HP1b binding inh 4.6%.
CCN(CC)Cc1cc(NC2=NS(=O)(=O)c3ccccc32)ccc1OC(=O)C(C)C was read as PLK1 PBD block -5.1%, G9a inh inconclusive, JMJD2A Tudor -8.3%, PI5P4K alpha inh -2.1, BAZ2B inh 1.8% and HP1b binding inh 44.7%.
CCOC(=O)N1CCc2c(sc3c2c(=O)n(CCc2ccccc2)c(=O)n3CC(=O)Nc2ccccc2C)C1 was read as G9a inh 8.1%[59 µM], JMJD2A Tudor -16.2%, BAZ2B inh -1.6% and HP1b binding inh 30.7%.
